This is an account of results in PubChem BioAssay (NCATS).

Where “and” joins values, the source holds several entries; their conditions need not be identical. Identical values can stand only once. Results filed as inconclusive are left out. Calls of active or inactive are those of the source. Calls follow the shape of the full dose curve.

This assay can be described thus: qHTS Assay for Lipid Storage Modulators (AID 1519). As to activity change, negative = inhibition: % is scaled to controls: 0 for no effect and ±100 for the full control effect. The following applies: Drosophila S3 cells, BODIPY lipid droplet/cell ratio, laser cytometry, cells loaded with oleic acid. An outline of the steps:
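Cells seeded at 5,000 per well were treated with compounds over a concentration series and loaded with oleic acid (400 uM, as added). Lipid droplet fluorescence (488 nm excitation, 500-530 nm channel) was read by laser-scanning cytometry and normalized to 20 uM Triacsin C.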
(Quantitative high-throughput screening tests each substance at several concentrations.)

Where [1] appears, read: measured here: cell count channel max response.
Setting [2] is: measured here: lipid channel max response.

With `CN/C(=C\[N+](=O)[O-])NCCSCc1csc(CN(C)C)n1`, the activity change, negative = inhibition (at 25.7 µM (top of the series)) is -0.861% (inactive). The max response is, setting by setting: under setting [1], -17.1%; under setting [2], -17.9%.

For `O=C(O)COC(=O)Cc1ccccc1Nc1c(Cl)cccc1Cl`, the activity change, negative = inhibition (at 25.7 µM (top of the series)) is 1.87% (inactive). Moreover, the max response by setting is: under setting [1], -9.2%; under setting [2], -7.55%.

As to `NC(=O)c1ccc([N+](=O)[O-])cc1Cl`, the activity change, negative = inhibition (at 57.5 µM (top of the series)) was -1.34% (inactive). For the same compound, the max response was -11.1% under setting [1] and -9.4% under setting [2].

Take `CC(=O)NCc1c(I)c(NC(C)=O)c(I)c(C(=O)O)c1I`: the activity change, negative = inhibition (at 57.5 µM (top of the series)) is 14.5% (inactive). Moreover, the max response runs as follows: under setting [1], 17.6%; under setting [2], 37%.

As for `C[N+](C)(C)CC[N+]1(C)Cc2c(Cl)c(Cl)c(Cl)c(Cl)c2C1`, the activity change, negative = inhibition (at 57.5 µM (top of the series)) is 0.877% (inactive). The max response under setting [1] was -22.8% and the max response under setting [2] was -20.9%.

Turning to `Cc1[nH]c(C)c(Cl)c(=O)c1Cl`, the activity change, negative = inhibition (at 57.5 µM (top of the series)) was 7.41% (inactive). Further, the max response is, setting by setting: under setting [1], 4.05%; under setting [2], 14%.

As for `O=C(CCBr)N1CCN(C(=O)CCBr)CC1`, under “at 57.5 µM (top of the series)”, the activity change, negative = inhibition was 9.22% (inactive). For the same compound, the max response worked out at 16.2% under setting [1] and 29.1% under setting [2].

Regarding `CC[N+](C)(CC)CCOC(=O)C1c2ccccc2Oc2ccccc21`, the activity change, negative = inhibition (at 25.7 µM (top of the series)) is -1.37% (inactive). Besides, the max response is, setting by setting: under setting [1], -9.32%; under setting [2], -11.4%.

Consider `CC(N)CCCC(C)(C)O` (stereo not given), for which the activity change, negative = inhibition (at 57.5 µM (top of the series)) is 4.55% (inactive). Moreover, the max response is, setting by setting: under setting [1], 25.6%; under setting [2], 35.7%.

`CCCNC(C)(C)COC(=O)c1ccccc1`: for the setting “at 25.7 µM (top of the series)”, the activity change, negative = inhibition is -1.27% (inactive). The max response is -4.93% under setting [1] and -6.33% under setting [2].

As to `O=C(O)c1cc(=O)c2ccccc2o1`, where the note is “at 57.5 µM (top of the series)”, the activity change, negative = inhibition is 0.609% (inactive). Also, the max response came out at 15.2% under setting [1] and 23.7% under setting [2].

`NC(=O)NC1NC(=O)NC1=O` (stereo not given): the activity change, negative = inhibition (at 57.5 µM (top of the series)) was 4.87% (inactive). Besides, the max response runs as follows: under setting [1], 2.56%; under setting [2], 9.47%.

As to `CC(=O)N[C@@H](CC(C)C)C(=O)O`, the activity change, negative = inhibition (at 25.7 µM (top of the series)) is -0.448% (inactive). Besides, the max response under setting [1] is -13.9% and the max response under setting [2] is -14.5%.

Consider `CC(=O)SC[C@@H](Cc1ccccc1)C(=O)NCC(=O)OCc1ccccc1`, for which, under “at 25.7 µM (top of the series)”, the activity change, negative = inhibition was -7.97% (inactive). The max response is, setting by setting: under setting [1], -8.69%; under setting [2], -18.1%.

For the compound `CC(=O)Oc1cccc(O)c1`, under “at 57.5 µM (top of the series)”, the activity change, negative = inhibition was 7.58% (inactive). Moreover, the max response under setting [1] worked out at 7.77% and the max response under setting [2] was 18.4%.

Regarding `O=C(O)c1ccccc1OP(=O)(O)O`, the activity change, negative = inhibition (at 25.7 µM (top of the series)) is 1.48% (inactive). Further, the max response under setting [1] came out at 3.1% and the max response under setting [2] was 4.99%.

For the compound `CN1CCCN=C1COC(=O)C(O)(c1ccccc1)C1CCCCC1` (stereo not given), the activity change, negative = inhibition (at 57.5 µM (top of the series)) was 5.7% (inactive). The max response is 7.14% under setting [1] and 15.3% under setting [2].

For `C1CCN2C[C@@H]3C[C@@H](CN4CCCC[C@@H]34)[C@H]2C1`, the activity change, negative = inhibition (at 57.5 µM (top of the series)) is 2.67% (inactive). Also, the max response was 14.6% under setting [1] and 18.3% under setting [2].

For `CC[N+](CC)(CC(=O)Nc1c(C)cccc1C)Cc1ccccc1`, where the note is “at 25.7 µM (top of the series)”, the activity change, negative = inhibition was -1.02% (inactive). Moreover, the max response is -6.23% under setting [1] and -4.81% under setting [2].

Regarding `Cc1cc(NC(=O)C2=C(O)c3ccccc3S(=O)(=O)N2C)no1`, the activity change, negative = inhibition (at 25.7 µM (top of the series)) is -0.235% (inactive). For the same compound, the max response under setting [1] is -4.56% and the max response under setting [2] is -5.22%.

Take `O=c1[nH]cnc2nc[nH]c12`: the activity change, negative = inhibition (at 57.5 µM (top of the series)) is 6.77% (inactive). Besides, the max response runs as follows: under setting [1], 11.9%; under setting [2], 19.1%.

For the compound `CCCCCC(C)N` (stereo not given), the activity change, negative = inhibition (at 57.5 µM (top of the series)) was -8.69% (inactive). Also, the max response is -12.5% under setting [1] and -21.2% under setting [2].

Consider `CC(C)=CCC/C(C)=C/CO`, for which the activity change, negative = inhibition (at 57.5 µM (top of the series)) was 10.2% (inactive). In addition, the max response was 14.3% under setting [1] and 29.9% under setting [2].

As for `C/C=C/C(=O)N(CC)c1ccccc1C`, the activity change, negative = inhibition (at 57.5 µM (top of the series)) is 9.1% (inactive). For the same compound, the max response came out at 2.55% under setting [1] and 11.8% under setting [2].

For `Cc1cc(O)cc(C)c1Cl`, under “at 57.5 µM (top of the series)”, the activity change, negative = inhibition was 11.1% (inactive). The max response by setting is: under setting [1], -12.4%; under setting [2], 1.81%.

On to `C[C@@H]1CCC[C@H](C)N1`, for which, where the note is “at 25.7 µM (top of the series)”, the activity change, negative = inhibition is -3.01% (inactive). Moreover, the max response runs as follows: under setting [1], -4.31%; under setting [2], -8.89%.

As to `COc1ccc(NS(=O)(=O)c2ccc(N)cc2)nn1`, the activity change, negative = inhibition (at 25.7 µM (top of the series)) was 0.554% (inactive). In addition, the max response under setting [1] is 3.32% and the max response under setting [2] was 3.23%.

With `CC1CCc2cc(F)cc3c(=O)c(C(=O)O)cn1c23` (stereo not given), the activity change, negative = inhibition (at 57.5 µM (top of the series)) is 6.51% (inactive). For the same compound, the max response is 18.4% under setting [1] and 28.6% under setting [2].

On to `Cc1cccc(C(=O)O)c1O`, for which, under “at 57.5 µM (top of the series)”, the activity change, negative = inhibition is 6.75% (inactive). In addition, the max response runs as follows: under setting [1], 1.99%; under setting [2], 8.34%.

In the case of `Cc1c(NC(=O)c2cccnc2)c(=O)n(-c2ccccc2)n1C`, the activity change, negative = inhibition runs as follows: (at 25.7 µM (top of the series)) -1.84% (inactive); (at 57.5 µM (top of the series)) 5.04% (inactive). Moreover, the max response reads like this: under setting [1], 3.68% and 18.2%; under setting [2], 4.21% and 26.8%.

Take `COc1ccc2cc(CCC(C)=O)ccc2c1`: under “at 25.7 µM (top of the series)”, the activity change, negative = inhibition was 1.09% (inactive). Also, the max response reads like this: under setting [1], -11.1%; under setting [2], -11.1%.

Take `CCOC(N)=O`: the activity change, negative = inhibition (at 57.5 µM (top of the series)) is 5.36% (inactive). Also, the max response reads like this: under setting [1], 18.8%; under setting [2], 25.8%.

With `Cn1c(=O)c2c(ncn2CCO)n(C)c1=O`, the activity change, negative = inhibition is, setting by setting: (at 25.7 µM (top of the series)) -0.0249% (inactive); (at 57.5 µM (top of the series)) 6.15% (inactive). In addition, the max response under setting [1] was 7.29% and 18.9%; the max response under setting [2] is 6.36% and 16.1%.

As to `COc1ccccc1OCC(O)CO` (stereo not given), the activity change, negative = inhibition (at 57.5 µM (top of the series)) was 8.3% (inactive). Besides, the max response runs as follows: under setting [1], -0.08%; under setting [2], 10.1%.

Turning to `Cc1ccsc1/C=C/C1=NCCCN1C`, the activity change, negative = inhibition (at 57.5 µM (top of the series)) is 7.06% (inactive). The max response is, setting by setting: under setting [1], 12.1%; under setting [2], 23.6%.

For `CN[C@@H]1[C@H](O)[C@H](NC)[C@H]2O[C@@]3(O)C(=O)C[C@@H](C)O[C@H]3O[C@@H]2[C@H]1O`, the activity change, negative = inhibition (at 57.5 µM (top of the series)) is -5.49% (inactive). The max response under setting [1] is 7.5% and the max response under setting [2] came out at 3.08%.

Take `NC(N)=NS(=O)(=O)c1ccc(N)cc1`: the activity change, negative = inhibition is -0.993% (inactive) (at 25.7 µM (top of the series)) and 6.41% (inactive) (at 57.5 µM (top of the series)). The max response by setting is: under setting [1], 1.84% and 2.06%; under setting [2], -0.509% and 12.7%.

Regarding `Cc1onc(-c2ccccc2)c1-c1ccc(S(N)(=O)=O)cc1`, for the setting “at 57.5 µM (top of the series)”, the activity change, negative = inhibition was 13.7% (inactive). For the same compound, the max response runs as follows: under setting [1], 11.6%; under setting [2], 23.9%.

On to `CCOC(=O)[C@H](CCc1ccccc1)N[C@@H](C)C(=O)N1CCC[C@H]1C(=O)O`, for which, where the note is “at 25.7 µM (top of the series)”, the activity change, negative = inhibition was 0.997% (inactive). The max response is -1.26% under setting [1] and 0.539% under setting [2].
